BH1578 lux ind – induces V. cholerae light production without autoinducers. V. cholerae BH1578 lux reporter, luminescence, 6 h. activation, % at 18.7 µM. 0.16% of 350,000 active. AID 588436; in the data active = activation mostly above about 9.7%, no sharp cut-off; inconclusive = no clear call, values can overlap the other calls; inactive = mostly below about 3.7%
Anthrax LF prot – blocks Bacillus anthracis lethal factor protease; multiplex microsphere protease cleavage assay, LF; inhibition, % at 10 µM; 0.12% of 360,000 active; AID 588501
Target sequence (P15917 whole entry, looked up): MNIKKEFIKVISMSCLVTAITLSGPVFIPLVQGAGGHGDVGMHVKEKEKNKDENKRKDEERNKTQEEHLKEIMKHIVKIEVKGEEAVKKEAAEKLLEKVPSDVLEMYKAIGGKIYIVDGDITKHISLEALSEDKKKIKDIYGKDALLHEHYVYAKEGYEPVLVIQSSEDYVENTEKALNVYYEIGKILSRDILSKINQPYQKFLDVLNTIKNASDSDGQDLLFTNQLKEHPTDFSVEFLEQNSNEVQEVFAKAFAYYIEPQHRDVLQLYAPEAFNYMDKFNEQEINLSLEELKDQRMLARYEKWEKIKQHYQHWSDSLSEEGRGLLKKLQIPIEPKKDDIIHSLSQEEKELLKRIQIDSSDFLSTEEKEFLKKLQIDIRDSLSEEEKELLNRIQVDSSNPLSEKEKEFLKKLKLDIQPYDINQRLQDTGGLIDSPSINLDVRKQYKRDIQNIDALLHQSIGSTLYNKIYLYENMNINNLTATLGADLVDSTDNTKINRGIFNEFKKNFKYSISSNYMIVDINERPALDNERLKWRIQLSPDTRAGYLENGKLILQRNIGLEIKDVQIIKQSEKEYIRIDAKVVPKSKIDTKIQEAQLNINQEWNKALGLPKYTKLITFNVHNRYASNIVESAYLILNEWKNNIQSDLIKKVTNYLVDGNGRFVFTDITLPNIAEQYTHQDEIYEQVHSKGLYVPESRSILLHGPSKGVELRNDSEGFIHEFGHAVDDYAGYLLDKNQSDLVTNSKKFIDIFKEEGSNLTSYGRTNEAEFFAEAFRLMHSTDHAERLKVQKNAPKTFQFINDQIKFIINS
Bead autofluor – counter-screen for toxin protease inhibitors: compound fluorescence; fluorescence intensity (test concentration not listed); 3.1% of 360,000 active; compound autofluorescence counterscreen, microsphere flow cytometry; active compounds read high; in the data active = fluorescence intensity above about 16000; inconclusive = no clear call, values can overlap the other calls
BoNT A protease – blocks Botulinum neurotoxin A light chain protease; 0.17% of 360,000 active; inhibition, % at 10 µM; AID 588499; multiplex microsphere protease substrate cleavage, flow cytometry
BoNT F protease – inhibitors of Botulinum neurotoxin F light chain protease | Multiplex microsphere protease cleavage assay, flow cytometry | inhibition, % at 10 µM | 0.22% of 360,000 active; in the data active = inhibition above about 35%, passing the limit was not always enough; inconclusive = no clear call, values can overlap the other calls
BJeLR lethal – kills HRASV12-expressing BJeLR cells | inhibition, % (concentration not given with the values) | BJeLR (HRASV12) viability, CellTiter-Glo ATP luminescence, 48 h | 0.17% of 300,000 active; in the data active = inhibition above about 50%; inconclusive = no clear call, values can overlap the other calls
Each line names hits and unclear results; the compound was inactive in the other large screens. Rows were chosen to be rich in hits. Some 3.7% of all compounds tested hit in one or more screens of this group. Cut-off read from the data, not from the text of the source, unless noted: active = inhibition above about 30%; inconclusive = no clear call, values can overlap the other calls; inactive = below that.

CC(C)(C(=O)N1CCC1(C)C(=O)NS(=O)(=O)c1ccccc1Cl)c1ccccc1 (configuration not stated)	none (no result: BJeLR lethal)
COc1cc(OC)c(C(=O)Nc2ccc(S(=O)(=O)Nc3ncccn3)cc2)cc1OC	Bead autofluor 21604
COc1ccccc1NC(=O)CSc1nnc(Cn2c(=O)sc3ccccc32)n1C	none
CCN(Cc1ccccc1)S(=O)(=O)c1nc2nc(C)c(C)c(C)n2n1	Bead autofluor 17154
Cc1ccc(C2/C(=C(/O)c3ccccc3)C(=O)C(=O)N2CCN2CCOCC2)o1 (configuration not stated)	Bead autofluor 20379
O=S1(=O)N[C@@H](Cc2ccccc2)COc2cc(N3CCC[C@H]3CO)ccc21	none (no result: BH1578 lux ind, BJeLR lethal)
NC(=Nc1c([N+](=O)[O-])cnc2ccccc12)N1CCOCC1	none (no result: BH1578 lux ind, BJeLR lethal)
Cc1ccc(S(=O)(=O)N2CC3(O)CN(C(=O)OC(C)C)N(C(=O)OC(C)C)CC3(OC(=O)NCc3ccccc3)C2)cc1 (configuration not stated)	none (no result: BJeLR lethal)
COCCCNC(=O)CSc1nc2ccccc2c(=O)n1CCCC(=O)NCC1CCCO1 (configuration not stated)	Bead autofluor 22765, BoNT A protease inconclusive
CN(CC(=O)Nc1nc2ccccc2s1)S(=O)(=O)c1ccc(Cl)cc1	none
CCN(CC)C(=O)CSCc1cnn(-c2ccccc2)c1-n1cccc1	Bead autofluor 22480, BoNT A protease inconclusive
CCOC(=O)C1=C(C)NC2=C(C(=O)CCC2)C1c1cccnc1 (configuration not stated)	Bead autofluor 23612
Cc1cc2ccccc2n1CCNC(=O)c1ccc(S(=O)(=O)N2CCOCC2)cc1	none
CC(=O)Nc1ccc(NC(=O)CSc2nc(=O)n3cccc(C)c3n2)cc1	Anthrax LF prot inconclusive, Bead autofluor inconclusive
CCC1CCCCN1C/C=C/c1ccccc1[N+](=O)[O-] (configuration not stated)	Bead autofluor 20733
CC(O)(c1cccc(F)c1)c1nc(-c2ccc3ccccc3c2)cs1 (configuration not stated)	none (no result: BJeLR lethal)
CC(C)(C)c1ccc(S(=O)(=O)NC(=O)C2(C)CCN2C(=O)Cc2ccc(-c3ccccc3)cc2)cc1 (configuration not stated)	none (no result: BJeLR lethal)
Cc1ccccc1CN1C(=O)c2ccccc2C1c1nnnn1-c1ccc2c(c1)OCCO2 (configuration not stated)	none (no result: BH1578 lux ind, BJeLR lethal)
C=CCn1c(SCc2csc(C)n2)nc2sc3c(c2c1=O)CCCCC3	Bead autofluor 21298
COc1ccc(C)cc1NC(=O)CSc1nnc(CC(=O)Nc2cccc(C(F)(F)F)c2)n1C	none
Cc1ccc(C)c(C(=O)COC(=O)CNS(=O)(=O)c2ccccc2)c1	none
CC1(C)CC(=O)C=C(Nc2ccccn2)C1	Bead autofluor 21302, BoNT A protease inconclusive
COc1ccc(N(CC(=O)NCc2cccc(OC)c2)S(=O)(=O)c2c(C)noc2C)cc1	Bead autofluor 20088
CCCCCN1C(=O)/C(=C/c2c(N3CCc4ccccc4C3)nc3ccccn3c2=O)SC1=S	Bead autofluor 21934
CC(=O)c1cc2c(cc1NS(=O)(=O)c1ccc(C)cc1)OCO2	Bead autofluor 20111
Cc1cc(Br)ccc1N1C(=O)CC(=O)NC1=O	Bead autofluor 20409
Cc1nc(N)[nH]c(=O)c1CCC(=O)OCC(C)C	Bead autofluor 23221
O=C1N(CN2CCN(c3cccc(Cl)c3)CC2)c2ccccc2C12OCCCO2	Bead autofluor 21061
COc1ccc(C(=O)c2[nH]c(N)c(C(=O)NCCc3c[nH]c4ccccc34)c2-c2c(F)cccc2Cl)cc1	none (no result: BH1578 lux ind, BJeLR lethal)
FC(F)(F)c1cc(Nc2ccccc2)nc(-c2ccccn2)n1	none
CCOC(=O)c1c(C)[nH]c(C)c1C(=O)CSc1ncccn1	Bead autofluor 21577
O=C(c1ccc(CS(=O)(=O)Cc2ccc(Cl)cc2)o1)N1CCCC1	Bead autofluor 23181
Cc1ccccc1CN1CCN(CC(=O)NCc2ccccc2)C1=O	Bead autofluor 20841
O=S1(=O)CC(N2CCCCC2)CN1Cc1ccc(F)cc1 (configuration not stated)	none (no result: BH1578 lux ind, BJeLR lethal)
C[C@H]1CN([C@@H](C)CO)C(=O)CCCn2cc(nn2)CO[C@@H]1CN(C)C(=O)Nc1cccc(Oc2ccccn2)c1	none (no result: BJeLR lethal)
CCN(c1cccc(C)c1)S(=O)(=O)c1cc2[nH]c(=O)c(=O)[nH]c2cc1C	none (no result: BJeLR lethal)
COc1ccc(NC(=O)C2(C)Cc3c(-c4cccc(C(N)=O)c4)ccnc3O2)cc1 (configuration not stated)	none (no result: BJeLR lethal)
COCCN1C(=O)COc2ccccc2C1C(=O)Nc1ccc2c(c1)OCCO2 (configuration not stated)	none (no result: BH1578 lux ind, BJeLR lethal)
O=S(=O)(NCC(c1cccnc1)N1CCc2ccccc2C1)c1ccccc1 (configuration not stated)	none
CCOC(=O)c1ccc(N=C2NC(=O)CS2)cc1	Bead autofluor 23536
COc1cc(C)ccc1OCCOCCOc1ccc(C)cc1[N+](=O)[O-]	none
COc1ccc(-c2cn3c(C)c(C(=O)NC(C)C)sc3n2)cc1	Bead autofluor 23094
CN(C)c1nc2n(c(=O)n1)C(C#N)CS2 (configuration not stated)	Bead autofluor 16338
Cc1cccc(C)c1NC(=O)C(c1ccccc1)N1CCN(c2ccc(F)cc2)CC1 (configuration not stated)	none (no result: BH1578 lux ind, BJeLR lethal)

High-throughput results as filed in PubChem BioAssay.
